Data taken from paper PMC5540273 (PLoS ONE, 2017).

These compounds were tested on T1, TIE2. Conditions: concentration: 1 μM, replicates: in singlicate; n = 1.
T1 construct: gene TEK
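Note: KINOMEscan kinase panel screen.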

In order of falling “%Inh” value:
1. COc1ccc(-c2coc3ccc(-c4nnc(C)o4)cc23)cc1  40%
2. O=C(Nc1n[nH]c2cc(-c3ccsc3)ccc12)C1CC1 [SB-732932]  11%
3. CNCc1ccc2nc(NC(=O)c3ccc(C(C)(C)C)cc3)cn2c1  4%
4. Fc1ccc(-c2nn3cccc(F)c3c2-c2ccncc2)cc1 [GW475620]  1%
5. CC[C@@H]1CO[C@H](C(=O)Nc2ccccc2)CN1c1cc(-c2ccc3c(N)n[nH]c3c2)nc(NC)n1 [GSK2376236]  0%
6. CNc1cc(-c2ccc3c(N)n[nH]c3c2)nc(N)n1 [GSK2224810]  0%
7. COC(=O)C(NC(=O)NC1CCN(c2ccnc(Nc3ccc(F)cc3)n2)C1)c1ccccc1 (stereo not shown) [GSK1379712]  0%
8. Cc1ccccc1Cn1ccn2c(=O)cc(N3CCOCC3)nc12 [GSK2269905]  0%
9. COc1ccc(Nc2nccc(-c3ccc(NC(=O)c4cc5cc(F)ccc5[nH]4)cc3)n2)cc1 [GSK1229496]  0%
10. COc1ccc(Nc2nccc(N3CCC(NC(=O)c4cc5ccccc5s4)C3)n2)cc1 (stereo not shown) [GSK1379738]  0%
11. CS(=O)(=O)CCNCc1nc(-c2ccc3ncnc(Nc4ccc(OCc5ccccc5)c(Cl)c4)c3c2)cs1.Cl [GW582764]  0%
12. Cl.Cl.Cl.N#Cc1ccc(CCNc2nccc(-c3cccc(CN4CCNCC4)c3)n2)cc1 [GSK2137462]  0%
13. Cc1c(Cn2c3ccccc3n3c(=O)cc(N4CCOCC4)nc23)cccc1C(F)(F)F [GSK2306394]  0%
